Source: PubChem (National Center for Advancing Translational Sciences (NCATS))
ELG1 DNA repair – blocks ELG1-dependent DNA repair in HEK293T cells. HEK293T ELG1-luciferase reporter, luminescence, 16 h; DNA damage induced by 5-fluorouridine. 2.3% of 330,000 active. Potency, µM (highest dose often 46.1 µM), without a hit: top-dose activity change, negative = inhibition, hits mostly inhibitors. AID 504467; also: potency is read from the fitted curve at half-maximal effect; nearly all actives have a fitted effect of over 55% in size
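5-Fluorouridine DNA damage + compound/DMSO, 2,000 cells/well, 16 h, 37 °C/5% CO2. ONE-Glo, 30 min RT, luminescence. Readout = decrease in reporter signal.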
VP16 counter – counter-screen for ROR gamma inhibitors: Gal4-VP16 reporter; Potency, µM (series often up to 53.6 µM), for the others: at the highest dose activity, negative = inhibition, actives largely listed as inhibitors; Drosophila S2 Gal4-VP16 UAS-luciferase, luminescence, 20 h; 3.5% of 310,000 active;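 also: Gal4-VP16 expression switched on by copper sulfate through the metallothionein promoter; potency is read from the fitted curve at half-maximal effect; nearly all actives have a fitted effect of over 50% in size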
FBPA coupling cs – coupling enzyme interference in Giardia aldolase counter-screen. coupling enzyme system counterscreen, AmpLite Red fluorescence. activity change, negative = inhibition, % at 58.2 µM, hits read low. 0.67% of 290,000 active. AID 2472; in the data active = activity change below about -30%
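Counterscreen of the coupled detection system alone, without aldolase: glyceraldehyde-3-phosphate coupling enzymes plus AmpLite Red readout. Compounds at 57.5 uM final, 10 min RT preincubation, 20 min RT reaction, fluorescence 525/598 nm.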
TSHR antagonist – human thyrotropin receptor antagonism; P16473; TSHR-expressing cells, TSH-stimulated cAMP HTRF, 2 h; stronger effect = lower value; activity change, negative = inhibition, % at 11.5 µM; 0.2% of 330,000 active; AID 504810;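 active = activity change below a set negative limit, meaning inhibition stronger than a set level, cut at about -70% in these data; inconclusive = activity change between two set negative limits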
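Cell-based HTRF cAMP assay; TSHR cells + compound, TSH EC80 (4nM final), 2 h, 37 deg C. Lysis with anti-cAMP cryptate and cAMP-d2, 30 min RT, read 665/620 nm.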
RORgamma inh – inhibitors of mouse ROR gamma transcriptional activity; Potency, µM (series often up to 53.6 µM), for the others: at the highest dose activity change, negative = inhibition, hits mostly inhibitors; P51450; Drosophila S2 Gal4-RORgamma UAS-luciferase reporter, 20 h; 5.4% of 310,000 active; also: potency is read from the fitted curve at half-maximal effect; nearly all actives have a fitted effect of over 60% in size
Target sequence (P51450 whole entry, looked up, the tested form may be a part): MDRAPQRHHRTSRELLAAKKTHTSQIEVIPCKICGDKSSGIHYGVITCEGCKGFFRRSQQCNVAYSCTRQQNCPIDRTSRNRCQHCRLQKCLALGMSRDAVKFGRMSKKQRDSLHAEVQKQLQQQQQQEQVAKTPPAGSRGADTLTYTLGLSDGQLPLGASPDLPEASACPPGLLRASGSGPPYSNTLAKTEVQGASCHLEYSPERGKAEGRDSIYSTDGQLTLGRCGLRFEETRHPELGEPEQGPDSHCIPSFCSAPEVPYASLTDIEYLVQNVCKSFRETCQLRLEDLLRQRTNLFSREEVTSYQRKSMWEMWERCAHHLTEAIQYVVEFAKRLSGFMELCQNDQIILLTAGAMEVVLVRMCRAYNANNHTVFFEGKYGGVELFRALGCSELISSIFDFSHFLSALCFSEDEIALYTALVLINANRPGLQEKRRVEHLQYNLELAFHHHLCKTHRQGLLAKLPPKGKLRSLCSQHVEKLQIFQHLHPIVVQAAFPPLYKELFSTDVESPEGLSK
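Luminescence from a UAS-regulated Photinus luciferase reporter in stably transfected Drosophila Schneider cells is measured; decreased signal marks ROR gamma inhibition. Fusion expression is induced by 700 uM copper sulfate for 20 hr.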
* hit, by the source's call; u = inconclusive; x = no result given; [ ] = dose if it differs, or a comment. The list is not random: actives were taken first. Their share in the collection is about 8%. Unless noted, calls follow the shape of the dose curve; as a rule, active = well fitted curve in the direction sought with a large enough effect; inconclusive = small, poorly fitted or top-dose-only effect, or another doubt; inactive = no such curve, though single readings can be large; an effect the other way counts as inactive or inconclusive. % is scaled to controls: 0 for no effect and ±100 for the full control effect.

SMILES	ELG1 DNA repair	VP16 counter	FBPA coupling cs	TSHR antagonist	RORgamma inh
Nc1ccc(C(=O)N2CCN(S(=O)(=O)c3ccc(Cl)s3)CC2)cc1[N+](=O)[O-]	u	x	x	33	x
COc1ccc(OC)c(Nc2nc3ccc(C)cc3n3cnnc23)c1	8.2µM*	-13%	0	-2	-23%
O=c1cc2oc3cc(O)c(O)cc3c(-c3ccccc3[N+](=O)[O-])c-2cc1O	21µM*	u	-20	-10	-32%
O=C(COC(=O)Cc1ccc(Cl)cc1)NC1CCCC1	9%	x	x	14	x
CNC(=O)CC1C(=O)N(Cc2ccccc2)C(=S)N1NC(=O)c1cccc(F)c1 (stereo not drawn)	8%	-8%	-2	9	u
Cc1ccc2c(c1)COc1c3ccc(C(=O)NCC4CC4)cc3nn1-2	u	-24%	-2	-2	-39%
CC12CCC(=O)N1C(C(=O)Nc1nc(-c3ccccc3Cl)cs1)CS2 (stereo not drawn)	0%	x	x	11	x
CC(C)NC(=O)N1CCCC2(CCN(C(=O)c3csnn3)CC2)C1	x	-9%	0	x	3%
CNC(=O)CC1C(=O)N(c2ccc(Cl)cc2)C(=S)N1NC(=O)c1cccc(F)c1 (stereo not drawn)	14%	-15%	1	5	u
CCn1nnc(NC(=O)c2ccc(C(C)(C)C)cc2)n1	u	13µM*	0	18	13µM*
COc1cc(/C=N/NC(=O)CCn2c3ccccc3c3ccccc32)cc(OC)c1OC	18µM*	-26%	1	-2	12%
O=C(CC12CC3CC(CC(C3)C1)C2)NC(=S)NCc1ccccc1	5%	1.6µM*	3	0	2µM*
Cc1sc(NC(=O)c2ccco2)c(C(c2ccc(F)cc2)N2CCN(C)CC2)c1C (stereo not drawn)	-1%	5%	3	7	40%
CCOC(=O)c1cnc2c(cnn2C)c1NCCCn1ccnc1	22%	-1%	-1	-10	16%
Cc1ccc(S(=O)(=O)C(C#N)c2nc3ccccc3nc2N2CCCC2)cc1 (stereo not drawn)	u	-7%	-30*	18	-32%
COc1cccc(CNC(=S)Nc2ccc(Cl)cc2C)c1	5%	6.3µM*	-1	-3	6.3µM*
Cn1nc(C(=O)Nc2c(-c3ccccc3)nc3sccn23)c2ccccc2c1=O	6%	u	-2	11	10µM*
Cc1c(C)n(Cc2ccccc2)c2ncnc(N)c12	16µM*	-22%	1	-11	u
CN(C)c1ccc(NC(=S)c2ccccn2)cc1	u	0.63µM*	-7	8	0.28µM*
CCOC(=O)C1=C(CS(=O)(=O)c2ccccc2)NC(=O)NC1c1ccccc1OC (stereo not drawn)	-11%	-5%	1	3	1%
O=C(c1cc2cc([N+](=O)[O-])ccc2oc1=O)N1CCN(c2ncccn2)CC1	5%	1%	0	-2	20%
COc1ccccc1C(=O)NNC(=S)NC(=O)c1sc2ccccc2c1Cl	u	13µM*	5	-35	13µM*
CC(C)c1nnc(NC(=O)CCC(=O)NC2CC2)s1	u	6%	x	10	-4%
COc1ccc(C2NC(=O)NC(C)=C2C(=O)OCc2ccc3c(c2)OCO3)cc1OC (stereo not drawn)	10µM*	-6%	2	20	30%
COc1cc(/C=C(\C#N)c2nc3ccccc3s2)cc([N+](=O)[O-])c1O	u	-6%	-2	-71*	-23%
SMILES	ELG1 DNA repair	VP16 counter	FBPA coupling cs	TSHR antagonist	RORgamma inh
CC(=O)c1cccc(NC(=O)CN2CCc3cc4c(cc3C2C)OCCCO4)c1 (stereo not drawn)	12µM*	1%	1	9	3%
O=C(NCc1ccc(F)cc1)C(c1ccccc1)c1ccccc1	-19%	-3%	5	23	-23%
Cc1cccc(-c2[nH]c(C(C)(C)C)nc2-c2ccc3nccnc3c2)n1	x	x	x	-10	x
CC1C/C(=N\NC(=S)NC(C)C)CC(C)(C)C1 (stereo not drawn)	u	4µM*	1	7	1.6µM*
O=C(Cn1nc2ccccc2n1)N/N=C/c1cc([N+](=O)[O-])ccc1O	6.5µM*	1.4µM*	10	-9	u
CNc1sc(C(=O)c2ccccc2F)c(N)c1-c1nc2ccccc2s1	u	13µM*	-4	-2	7.9µM*
COc1cccc2c1C(=O)C=C(C)C2=O	u	7.1µM*	-39*	0	11µM*
CCn1c(=S)[nH]c2cc(C(=O)O)ccc21	29%	-1%	-3	7	-9%
